# High-throughput results as filed in PubChem.
# Gal4-VP16 FLuc: inhibits Gal4-VP16 luciferase reporter, ROR gamma counter-screen; Drosophila S2 Gal4-VP16 UAS-luciferase, luminescence, 20 h; Potency, µM (doses to about 53.6 µM), for inactives: top-dose activity, negative = inhibition, hits mostly inhibitors; hit rate 3.5% among 310,000;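 further: Gal4-VP16 expression switched on by copper sulfate through the metallothionein promoter; nearly all actives have a fitted effect of over 50% in size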
# RORgamma inh: ROR gamma (mouse) transcription inhibition. P51450. Drosophila S2 Gal4-RORgamma UAS-luciferase reporter, 20 h. Potency, µM (series often up to 53.6 µM), for the others: top-dose activity change, negative = inhibition, actives largely listed as inhibitors. hit rate 5.4% among 310,000. AID 2551; further: nearly all actives have a fitted effect of over 60% in size
# Target sequence (P51450 whole entry, looked up, the tested form may be a part): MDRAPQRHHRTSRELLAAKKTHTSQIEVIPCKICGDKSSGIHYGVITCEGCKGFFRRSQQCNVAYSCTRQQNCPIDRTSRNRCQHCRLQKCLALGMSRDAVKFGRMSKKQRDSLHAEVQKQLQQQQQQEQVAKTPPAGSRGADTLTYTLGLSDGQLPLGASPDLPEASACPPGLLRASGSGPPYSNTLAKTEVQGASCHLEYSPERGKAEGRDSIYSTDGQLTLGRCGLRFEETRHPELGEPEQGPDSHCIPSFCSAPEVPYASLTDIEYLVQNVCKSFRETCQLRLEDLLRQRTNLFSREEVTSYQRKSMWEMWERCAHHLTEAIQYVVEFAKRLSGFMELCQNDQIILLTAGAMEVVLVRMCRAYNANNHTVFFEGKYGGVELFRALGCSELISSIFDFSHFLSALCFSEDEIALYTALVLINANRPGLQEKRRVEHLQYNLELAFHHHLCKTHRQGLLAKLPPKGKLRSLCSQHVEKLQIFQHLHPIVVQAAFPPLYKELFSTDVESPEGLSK
#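 Luminescence from a UAS-regulated Photinus luciferase reporter in stably transfected Drosophila Schneider cells is measured; decreased signal marks ROR gamma inhibition. Fusion expression is induced by 700 uM copper sulfate for 20 hr.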
# TDP1 inh: inhibitors of human tyrosyl-DNA phosphodiesterase TDP1. hit rate 0.28% among 350,000. Q9NUW8. recombinant TDP1, AlphaScreen DNA substrate cleavage. Potency, µM (doses to about 130 µM), without a hit: top-dose activity change, negative = inhibition, usual class: inhibitors; further: nearly all actives have a fitted effect of over 40% in size
#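 Tdp1 1 nM final; 15 min RT w/ cpd; substrate 15 nM, 5 min; beads 10 ug/ml, 10 min; AlphaScreen read. Neg ctrl: no enzyme.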
# DT40 TDP1 no CPT: qHTS for Inhibitors of human tyrosyl-DNA phosphodiesterase 1 (TDP1): qHTS in cells in absence of CPT | Potency, µM (highest dose often 46.2 µM), for the others: at the highest dose activity change, negative = growth inhibition, actives largely listed as inhibitors | AID 686978, 2013 | DT40 Tdp1-/- hTDP1 cells, no CPT, ATP luminescence, 48 h | hit rate 15% among 420,000; further: nearly all actives have a fitted effect of over 55% in size
#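 Stably hTDP1-transfected Tdp1-null chicken DT40 cells were treated with library compounds minus camptothecin and grown for at least 48 hr at 37 °C, after which cellular ATP was quantified by luminescence.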
# DT40 TDP1 CPT: DT40-hTDP1 cell growth loss with CPT; chicken DT40 Tdp1-/-;hTDP1 cells + 20 nM CPT, ATP luminescence, 48 h; Potency, µM (titrated, usually from 46.2 µM), for the others: at the top dose activity change, negative = growth inhibition, hits mostly inhibitors; hit rate 12% among 420,000; further: nearly all actives have a fitted effect of over 55% in size
#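 Chicken DT40 Tdp1-/- cells stably complemented with human TDP1 were seeded at 400 cells/well in medium containing 20 nM camptothecin, exposed to pin-transferred compounds, and grown at 37 °C for at least 48 hr. Viability was read as ATP luminescence.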
# Active calls of the source: *; ? = inconclusive; / = no result given; [ ] = remark or other dose. Rows were chosen to be rich in hits. Some 19% of all compounds tested hit in one or more screens of this group. The call rests on the fitted dose curve; in most records, active means well fitted curve in the direction sought with a large enough effect; inconclusive means small, poorly fitted or top-dose-only effect, or another doubt; inactive means no such curve, though single readings can be large; an effect the other way counts as inactive or inconclusive. On the % scale 0 is the no-effect control and ±100 the full control effect; potency means the concentration at half of the fitted maximal effect.
SMILES,Gal4-VP16 FLuc,RORgamma inh,TDP1 inh,DT40 TDP1 no CPT,DT40 TDP1 CPT
O=[N+]([O-])c1ccccc1NC(=S)N/N=C/c1ccc(O)c(O)c1,?,10µM*,5.4%,?,?
CCCCOc1ccc(C(C)NC(=O)C2CCCN(S(=O)(=O)CCC)C2)cc1 (stereo not drawn),-4.1%,28.4%,0.0%,16.4µM*,11.6µM*
CCOc1ccc(/C=N/NC(=O)c2c(-c3ccccc3)noc2C)cc1,?,?,0.0%,-29.7%,13.9%
Cc1c(Br)c(=O)oc2c(Br)c(O)ccc12,0.8%,3.2%,-2.9%,-3.4%,-7.1%
CC(C)(C)OC(=O)C[C@@H]1C/C=C\C[C@@H](CC(=O)NCCO)C(=O)N[C@H](C(C)(C)C)COC1=O,/,/,1.3%,0.7%,-0.6%
O=C(/C=C/c1cn(-c2ccccc2)nc1-c1cccnc1)N1CCCC1,-3.4%,4.8%,8.3%,7.31µM*,8.2µM*
COC(=O)c1[nH]c2cc(C)ccc2c1NC(=O)CN1CCc2cc(OC)c(OC)cc2C1,-2.9%[0.365 µM],19.5%,2.6%,?,?
Cn1cc(CNC(=O)c2cc(-c3ccccc3)nc3ccc(Br)cc23)cn1,?,-9.4%,1.3%,?,-4.6%
COc1cccc(Nc2sc(C(=O)c3ccc(F)cc3)c(N)c2C(=O)NCc2ccc(C)cc2)c1,/,/,9.3%,5.17µM*,4.11µM*
Cc1cc(O)c(C(=O)/C=C/c2ccccc2Br)c(=O)o1,-16.5%,?,/,?,?
C[C@H](N)c1nnc(SCc2c(Cl)cccc2Cl)o1,10.3%,-20.3%,4.9%,5.6%,0.3%
c1ccc2sc(NN=C3CCCCCC3)nc2c1,?,3.98µM*,8.1%,?,?
COc1cc(/C=N/Nc2nc(N3CCCC3)nc(N3CCCC3)n2)ccc1OCc1ccccc1F,2.6%,?,7.1%,20.6µM*,16.4µM*
O=C(NC(=S)N(CCc1ccccc1)CCc1ccccc1)c1ccco1,0.0447µM*,0.112µM*,7.0%,11.6µM*,18.4µM*
CCCOc1ccc(F)cc1-c1cc(C(=O)Nc2cc(OC)ccc2OC)[nH]n1,/,/,/,-10.6%,-20.5%
COc1ccc(/C=C2\CCC/C(=C\C=N\N(C)C)C2=O)cc1,7.4%,?,8.9%,?,?
CCC(C(=O)Nc1cccc(C(F)(F)F)c1)c1ccccc1 (stereo not drawn),-27.6%,30.8%,-3.2%,?,?
Cc1nnc(N2CCC(C(=O)N3CCCCCC3)CC2)c2nn(-c3ccc(Cl)cc3)c(C)c12,-10.0%,2.1%,1.0%,?,18.4µM*
CN(C)Cc1c(O)ccc2ccccc12,-0.6%,-29.9%,8.7%,?,?
COc1ccc(S(=O)(=O)N2CCN(CC(=O)Nc3ccc(C)c(F)c3)CC2)cc1,-22.8%,?,9.3%,18.4µM*,?
CCCCOCCCNC(=O)C[C@@H]1C[C@@]2(C(=O)OCC)CCC=C2N(Cc2ccco2)C1=O,/,/,/,-21.8%,-14.9%
CCOC(=O)C(=Cc1cc(=O)c(OC)co1)C(=O)OCC,5.01µM*,4.47µM*,-10.1%,0.731µM*,1.3µM*
COc1cccc2sc(N(Cc3cccnc3)C(=O)c3ccco3)nc12,/,/,2.6%,?,16.4µM*
CCOC(=O)C1=C(COc2ccccc2)NC(=O)NC1c1ccc2ccccc2c1 (stereo not drawn),/,/,/,20.6µM*,18.4µM*
CCOc1ccc(CNC(=O)CCCn2nc(CC)n3c(cc4occc43)c2=O)cc1,-26.6%,-3.2%,0.5%,?,?
